Data reported in PubChem BioAssay AID2501 (Southern Research Specialized Biocontainment Screening …, 2010).
Screen size: about 2,200 compounds; about 1,200 (55%) were called active. The limit is not given here; nearly all actives have IC50 up to about 92 µM. The set was probably picked from earlier hits. This is one part of the list.

Test: counter assay for TAg ATPase ADP read-out – biochemical, ADP-Hunter, fluorescence, counter-screen (AID 2501);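 also: purified T antigen ATPase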;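 as to inhibition: 0% = enzyme with vehicle and 100% = reference inhibitor wells; higher means more inhibition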
Details: series mostly up to 100 µM; inhibition: at the top concentration

SMILES | inhibition | IC50
CC1C/C(=C/c2ccco2)C(=O)/C(=C/c2ccco2)C1 (stereo not given) | 28.2% (inactive) | 
CC(=O)Oc1cc(O)c2c(=O)c(OC(C)=O)c(-c3ccc(OC(C)=O)c(OC(C)=O)c3)oc2c1 |  | 16.6 µM (active)
COC(=O)CN1C(=O)[C@@H]2[C@H](C1=O)[C@@H]1CC(C(=O)OC)=C[C@@H](C(=O)OC)[C@@H]3C1=C(C(=O)[C@]3(C)NC(=O)c1ccccc1)[C@@H]2C | 25.3% (inactive) | 
COc1cc(/C=N/NC(=O)CSc2ccccn2)ccc1O |  | 4.11 µM (active)
Cc1ccc(-n2ncc3c(N4CCN(c5ccc(F)cc5)CC4)ncnc32)c(C)c1 | 19.4% (inactive) | 
CCC(=O)N1CCc2cc(S(=O)(=O)N(C)c3ccc(OC)cc3OC)ccc21 | 22.4% (inactive) | 
COCC(C)NC(=O)c1cccc([N+](=O)[O-])c1 (stereo not given) | -5.06% (inactive) | 
C/C(CC(=O)Nc1ccc(N(C)C)cc1)=N\NC(=O)c1ccc(Cl)cc1Cl |  | 3.99 µM (active)
COc1cc(/C=C(\C#N)c2ccccn2)cc(OC)c1O |  | 4.83 µM (active)
COc1cc(OC)c2c(c1O)OC(c1ccccc1)CC2=O (stereo not given) | 16.1% (inactive) | 
CC(=O)Nc1ccc(S(=O)(=O)Nc2nc3ccccc3nc2Nc2ccc(N)cc2)cc1 |  | 5.8 µM (active)
COc1cc(SC#N)ccc1N=Cc1c(C)[nH]n(-c2ccc(C)cc2C)c1=O | 21.9% (inactive) | 
O=C1CC(c2ccc(O)c(O)c2)Oc2cc(O)cc(O)c21 (stereo not given) |  | 4.23 µM (active)
C/C(CCc1ccccc1)=N\NC(=S)NCCc1ccccc1 | 16.8% (inactive) | 
C=CCOc1ccc(CNc2ccc3[nH]c(=O)[nH]c3c2)cc1OCC |  | 3.26 µM (active)
Cc1cc(/C=C2\SC(=S)NC2=O)c(C)n1-c1cccc(O)c1 | 6.67% (inactive) | 
COc1c2ccoc2nc2c(OC)c(O)ccc12 |  | 11.5 µM (active)
CC(C)(C)c1ccc(OCC(O)CS(=O)(=O)c2ccccn2)cc1 (stereo not given) | 20.9% (inactive) | 
COc1cccc(C=Nc2ccc(N3CCOCC3)cc2)c1O |  | 5.29 µM (active)
O=C(c1cccs1)N1CCN(C(=O)C2CCCO2)CC1 (stereo not given) | 18.1% (inactive) | 
Cc1nnc(N/N=C/c2c(O)n(-c3cccc(C(F)(F)F)c3)c(=O)c3ccccc23)[nH]c1=O |  | 8.07 µM (active)
CC1(OC(=O)CCc2ccccc2)C(=O)C=C2C=C(c3ccc(C#N)cc3)N(Cc3ccco3)C=C2C1=O (stereo not given) | 21% (inactive) | 
Cc1oc(-c2cccs2)nc1CN1CCN(C(C)C)C(CCO)C1 (stereo not given) | -11.3% (inactive) | 
CC(Cc1ccc(O)c(O)c1)C(C)Cc1ccc(O)c(O)c1 (stereo not given) |  | 22.3 µM (active)
c1coc(-c2nc3ccccc3nc2-c2ccco2)c1 | 18.3% (inactive) | 
COc1ccccc1CNC(=O)c1ccc(CS(=O)Cc2cccc(Cl)c2)o1 (stereo not given) |  | 12.8 µM (active)
COc1cc(C(=O)Nc2ccc(O)cc2)ccc1OC(C)=O |  | 3.55 µM (active)

SMILES | inhibition | IC50
CCOc1cc(N2CCOCC2)c(OCC)cc1NC(C)C(=O)N1CCC(C)CC1 (stereo not given) |  | 5.37 µM (active)
Cc1[nH]n(-c2ccccc2)c(=S)c1C=Nc1ccc([N+](=O)[O-])cc1 |  | 48 µM (active)
CCN(c1ccc(NC(=O)CN2C(=O)NC3(CCOc4ccccc43)C2=O)cc1)C(C)C (stereo not given) |  | 11.1 µM (active)
CCc1c(C(=O)c2ccc(Cl)cc2)oc2c(C)c3oc(=O)cc(C)c3cc12 | 2.57% (inactive) | 
COc1cc2c(cc1NC(=S)Nc1ccccc1C)oc1ccccc12 |  | 23.6 µM (active)
CN(C)Cc1cc(O)c(CN(C)C)cc1O | -314% (inactive) | 
Cc1ccc(NC(=S)NCC2CCN(C(C)c3ccccc3)C2)cc1C (stereo not given) | 20.5% [at 50 µM] (inactive) | 
NC(=O)/C(=C/c1ccco1)C(N)=S | 23.5% (inactive) | 
N#CC(C#N)=C(N)/C(C#N)=C/c1cc(O)c(O)c(O)c1 |  | 13.6 µM (active)
COc1ccc(NCN2C(=O)C3C4C=CC(C4)C3C2=O)cc1 (stereo not given) |  | 11.4 µM (active)
O=C(c1ccc(-c2ccccc2Cl)s1)N1CCOCC1 | 1.32% (inactive) | 
CN1CCc2cccc3c2C1Cc1ccc(O)c(O)c1-3 (stereo not given) | -64.7% (inactive) | 
Cc1nc(C)c(-c2csc(Nc3ccc(N)cc3)n2)s1 |  | 7.48 µM (active)
CCCCOC(=O)c1ccc(NC(=O)CSc2nnnn2C)cc1 | -25.8% (inactive) | 
C(=N\Nc1nc2ccccc2[nH]1)/c1cccs1 |  | 7.86 µM (active)
C=CCOc1ccccc1CNc1ccc2[nH]c(=O)[nH]c2c1 |  | 5.14 µM (active)
COc1ccc(OC)c(C2CC(=O)N3CN(c4cccc(Cl)c4C)CSC3=C2C#N)c1 (stereo not given) | 16.4% (inactive) | 
CSC1=NSC2=NC(=O)/C(=C\c3coc4ccccc4c3=O)C(=N)N12 | 18.9% (inactive) | 
CC(C)(C)NC(=O)NC(=O)CN1CCN(c2ccc(O)cc2)CC1 |  | 4.89 µM (active)
CCN1C(=O)C2(C(C(=O)c3cc4ccccc4o3)=C(O)C(=O)N2CCCN(C)C)c2ccccc21 (stereo not given) |  | 31.5 µM (active)
O=C(NC(=O)c1cnccc1C(F)(F)F)Nc1ccccc1 | -24.9% (inactive) | 
COc1ccc(OC)c(/C=N/NC(=O)CCc2ccc(O)c(O)c2)c1 |  | 40.4 µM (active)
CCOC(=O)N1CCC(NC(=O)c2cnn3c2NC(c2ccco2)CC3C(F)(F)F)CC1 (stereo not given) | 12.3% (inactive) | 
C=C1C(=O)O[C@@H]2[C@H]3O[C@]3(C)CC/C=C(\C)CC[C@@H]12 | -11.7% (inactive) | 
Cc1cccc(C)c1NC(=O)C(c1ccc([N+](=O)[O-])cc1)N(C)C(=O)c1ccccn1 (stereo not given) | -12.9% (inactive) | 
COc1cc(Cl)ccc1NC(=O)COc1ccccc1C(=O)N1CCN(c2ccc(O)cc2)CC1 |  | 6.1 µM (active)
Cc1cc(/C=C(\C#N)C(=O)NC2CCCCCC2)c(C)n1C | -11.6% (inactive) | 

SMILES | inhibition | IC50
O=C(CN1C(=O)/C(=C/c2ccco2)SC1=S)NC1CCS(=O)(=O)C1 (stereo not given) |  | 35.1 µM (active)
O=C(O)c1cc(-c2ccco2)nc2ccc(Br)cc12 | 13.5% (inactive) | 
CC(C(=O)Nc1ccc(C(=O)O)c(O)c1)N1C(=O)/C(=C\c2ccco2)SC1=S (stereo not given) | 21% (inactive) | 
CCOC(=O)c1c(NC(C)=O)sc2c(O)c(Br)cc(Br)c12 |  | 28.4 µM (active)
COc1cc(/C=C2\C(=N)N3N=C(S(C)(=O)=O)SC3=NC2=O)ccc1OS(=O)(=O)c1ccc(C)cc1 |  | 28.6 µM (active)
CCN(CC)S(=O)(=O)c1ccc(N/N=C/c2ccc(O)cc2)nc1 |  | 4.57 µM (active)
Cc1cccc(C)c1NC(=S)Nc1ccccc1C(=O)NCc1ccco1 | 8.4% (inactive) | 
COc1cc2c(cc1OC)C[N+](C)(C)CC2 |  | 72.6 µM (active)
CCCCOC1(c2ccccc2)NC(=S)NN=C1c1ccccc1 (stereo not given) |  | 4.2 µM (active)
Oc1ccc(C=Nc2ccc(N3CCOCC3)cc2)c(O)c1 |  | 2.33 µM (active)
CC(=O)NS(=O)(=O)c1ccc(NC(=S)NC(=O)Cc2ccccc2)cc1 | 20.9% (inactive) | 
CCCc1nc2ccccc2c(=O)n1/N=C/c1ccc(O)c(O)c1 |  | 10.5 µM (active)
CN(C)C(=O)c1c(-c2ccccc2)oc2ccc(O)cc12 |  | 17.2 µM (active)
COc1cc(/C=N\NC(=O)c2ccc(Cn3nc([N+](=O)[O-])c(Cl)c3C)o2)ccc1O |  | 6.71 µM (active)
CCOc1cc(/C=N/NC(=O)CCn2nnc3ccccc32)ccc1O |  | 3.32 µM (active)
CC(=O)NCCc1c[nH]c2ccc(O)cc12 |  | 7 µM (active)
O=C(CCCCl)NC1=NN(c2ccccc2)C(=O)C1 |  | 12.6 µM (active)
CC(C)(C)NC(=O)COC(=O)c1cc(F)c(F)cc1Cl | 0.35% (inactive) | 
COc1cc(/C=N/Nc2nncn2/N=C/c2ccc(O)c(OC)c2)ccc1O |  | 4.48 µM (active)
COc1cc(-c2cc(=O)c3ccccc3o2)ccc1O |  | 3.14 µM (active)
O=C(N/N=C/c1ccc(O)c(O)c1)c1cccc(S(=O)(=O)N2CCCCC2)c1 |  | 10.5 µM (active)
Nc1ccc2nc(CCCCCCc3nc4ccc(N)cc4[nH]3)[nH]c2c1 |  | 2.36 µM (active)
CCN(CC)c1ccc(NC(=O)CCNS(=O)(=O)c2ccc3c(c2)CCC(=O)N3)c(C)c1 |  | 7.36 µM (active)
COc1cc(/C=N/NC(=O)c2cccs2)ccc1O |  | 4.58 µM (active)
O=C(OCCCN1CCOCC1)c1ccc(O)c(O)c1 |  | 9.99 µM (active)
Cc1ccc(S(=O)(=O)Cc2cc(F)c([N+](=O)[O-])cc2[N+](=O)[O-])cc1 | -2.36% (inactive) | 
COc1ccc(OC)c(-c2c3cc(O)c(=O)cc-3oc3cc(O)c(O)cc23)c1 | -162% (inactive) | 

SMILES | inhibition | IC50
O=C(O)c1ccc(-n2nc(-c3ccccc3)c3ccccc3c2=O)cc1 | -5.05% (inactive) | 
COc1ccc(N2C(=O)/C(=C\c3ccco3)N=C2SCC(=O)NC(C)C)cc1Cl | -21.3% (inactive) | 
Nc1nc2ccc(N3CCOCC3)cc2s1 |  | 3.09 µM (active)
O=C1NC(=S)CN1c1ccccc1 | 11.1% (inactive) | 
COc1cccc2sc(Nc3nnc(-c4cccs4)o3)nc12 | 3.33% (inactive) | 
CCN(CC)c1ccc(NC(=O)c2cccnc2)cc1 |  | 8.35 µM (active)
COc1ccc(NC2CCCN(C(=O)c3ccncc3)C2)cc1 (stereo not given) |  | 12 µM (active)
Cc1cc(C(F)(F)F)nc2c(Cl)c(C(C)(C)C)nn12 | -28.7% (inactive) | 
CCCOc1ccc(C(=O)N2CC3(CC(c4cccc(NC(=O)[C@@H]5CCC(=O)N5)c4)=NO3)C[C@H]2C(=O)NC2(C(N)=O)CC2)cc1 (stereo not given in full) | -28% (inactive) | 
COc1ccccc1N1CCN(C(=O)C2CCN(S(=O)(=O)c3ccc(C)cc3)CC2)CC1 | -16.4% (inactive) | 
CCOc1cc(/C=C2\C(=N)N3N=CSC3=NC2=O)ccc1OS(=O)(=O)c1ccccc1 | 1.1% (inactive) | 
Nc1ncnc2oc(-c3ccco3)c(-c3ccco3)c12 | -28.1% (inactive) | 
O=c1c2cc(O)c(O)cc2oc2cc(O)c(C3OC(CO)C(O)C(O)C3O)c(O)c12 (stereo not given) |  | 6.35 µM (active)
O=C(C1CCCN(S(=O)(=O)c2cccc3nonc23)C1)N1CCN(c2ccccc2)CC1 (stereo not given) | 9.89% (inactive) | 
O=C1C2C3C=CC(CC3)C2C(=O)N1/N=C/c1ccc(O)c(O)c1 (stereo not given) |  | 5.65 µM (active)
N#C/C(=C\c1ccc(O)c(O)c1)C(=O)N1CCc2ccccc21 |  | 9.2 µM (active)
COc1cccc(C2C(C(C)=O)=C(O)C(=O)N2CCNCCO)c1 (stereo not given) | 9.86% (inactive) | 
O=[N+]([O-])c1c(NCCO)cc(Sc2nc3ccccc3s2)c2nonc12 | -15.8% (inactive) | 
O=C(CCN1CCN(c2ccccc2)CC1)N/N=C/c1ccc(O)c(O)c1O | -207% (inactive) | 
O=C(O)CC1(Cc2nc(-c3cccs3)no2)CCCC1 | -32.7% (inactive) | 
O=c1nc2s/c(=C\c3ccco3)c(=O)n2nc1Cc1ccc(F)cc1 | 5.11% (inactive) | 
O=C1OC2(c3ccccc31)c1cc(I)c(O)c(I)c1Oc1c2cc(I)c(O)c1I | -22.2% (inactive) | 
CCOc1cc(/C=N/Nc2nc(-c3cccs3)c(NC(C)=O)s2)ccc1O |  | 9.71 µM (active)
COc1cc(C2C(C#N)=C(N)Oc3n[nH]c(-c4cccnc4)c32)cc(Br)c1O (stereo not given) |  | 16.7 µM (active)
